S1P4 ag: S1P4 receptor agonists, primary screen, cell-based | Sphingosine 1-phosphate receptor 4 (Homo sapiens), O95977 | S1P4-expressing cell line, agonist reporter assay | activation, % at 4.98 µM | hit rate 0.35% among 220,000; in the data active means activation above about 11%;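 further: 0% = DMSO vehicle and 100% = reference agonist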
Target sequence (O95977 whole entry, looked up): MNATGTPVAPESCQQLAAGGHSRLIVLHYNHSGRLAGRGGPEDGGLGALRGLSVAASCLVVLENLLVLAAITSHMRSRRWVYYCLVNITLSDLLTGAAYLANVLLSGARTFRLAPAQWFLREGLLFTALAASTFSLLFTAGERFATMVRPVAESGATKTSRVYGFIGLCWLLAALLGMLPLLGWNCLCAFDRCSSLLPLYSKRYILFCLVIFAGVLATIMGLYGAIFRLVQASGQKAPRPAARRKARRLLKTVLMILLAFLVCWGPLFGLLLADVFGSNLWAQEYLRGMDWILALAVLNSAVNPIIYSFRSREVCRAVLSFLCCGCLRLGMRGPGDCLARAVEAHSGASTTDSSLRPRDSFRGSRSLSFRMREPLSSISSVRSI
Hsp70 activator: Hsp70 transcriptional activators, primary screen, cell-based, HeLa, Hsp70 promoter luciferase, luminescence, 10 µM; activation, % at 10 µM; HeLa Hsp70 promoter luciferase reporter; scaled: vehicle 0, proteasome-inhibitor control 100%; hit rate 0.04% among 200,000;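 active means activation above the mean across all tested compounds plus 3 SD, cutoff set per campaign, cut at about 5.5% in these data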;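 further: 100% = MG132 at 30 µM as the positive control and 0% = DMSO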
S1P3 antagonist: S1P3 receptor antagonists, primary screen, cell-based; inhibition, % at 4.98 µM; AID 485, 2006; hit rate 0.27% among 170,000; CHO S1P3 NFAT-BLA reporter, FRET fluorescence, antagonist mode;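 active means inhibition above the plate cutoff, the mean inhibition of test wells on that plate plus 3 SD, cut at about 28% in these data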;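 further: cells challenged with S1P at its EC80 of 0.8 µM; blue over green emission ratio from cleaved BLA substrate after 4 h stimulation; 0% = S1P-stimulated wells and 100% = unstimulated DMSO-only wells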
HSF1 inhib: HSF1 inhibitors in luciferase reporter cells, primary screen, cell-based, NIH3T3, luminescence; NIH3T3-HGL HSE-luciferase, MG132-induced, luminescence 8 h; hits give low values; activity change, negative = inhibition, % at 7.5 µM (by protocol); hit rate 0.77% among 300,000;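 active means more than half of replicate wells show activity change below -50%, luminescence cut by over half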;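 further: luciferase reports HSF-1 transcriptional activity via heat shock element; 0% = median of DMSO wells and -100% = zero luminescence signal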
S1P4 antagonist: S1P4 receptor antagonists, primary screen, cell-based; hit rate 0.26% among 220,000; Sphingosine 1-phosphate receptor 4 (Homo sapiens), O95977; inhibition, % at 4.98 µM; S1P4-expressing cells, antagonist mode, reporter read-out; in the data active means inhibition above about 29%;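 further: 0% = wells stimulated with agonist and 100% = vehicle wells without agonist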
HSF1 activator: HSF-1 activators, primary screen, NIH3T3-HGL cells, MG132 stress, luminescence, single point | hit rate 1.7% among 300,000 | activation, % at 9 µM | NIH3T3-HGL HSF-1 luciferase reporter, 8 h; 100% = twice DMSO control signal;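 active means mean replicate activation of at least 50% with a set share of replicates each reaching 50%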;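 further: 0% = median of the neutral control wells and 100% = twice that signal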
* = called active by the depositor; · = no result shown. A selection: hits, their analogues and other compounds. The true share with any hit is near 2.9%.

SMILES | S1P4 ag | Hsp70 activator | S1P3 antagonist | HSF1 inhib | S1P4 antagonist | HSF1 activator
O=C(NCCc1nc2ccccc2[nH]1)/C(=C/c1ccc(F)cc1)NC(=O)c1ccco1 | 1 | · | -18 | 22 | -10 | 64*
CC(=O)C[C@H]1c2cc(F)ccc2S(=O)(=O)N1c1ccc(N(C)C)cc1 | · | · | · | -62* | · | -65
C/C(CC(=O)NCc1ccccc1Cl)=N/NC(=O)c1ccccn1 | · | · | · | 8 | · | 25
CCn1c(O)c(N=N)c2ccccc21 | 0 | 0 | -13 | -3 | 7 | 13
CN(C)c1ccc(CNc2ccc3c(c2)ncn3C(C)(C)C)cc1 | · | · | · | -54* | · | -62
O=C(Nc1ccccc1C(=O)O)c1ccc(NC(=O)C2CCCCC2)cc1 | · | · | · | -6 | · | -16
Cc1ccc2c(CN(C)Cc3ccc(Cl)cc3)cc(=O)oc2c1 | · | · | · | 23 | · | 36
O=C(Nc1ncc(Br)s1)C(Cc1ccccc1)n1cccc1 (stereo unspecified) | 0 | 0 | 67* | -3 | 24 | -9
Cc1cc2c(cc1S(=O)(=O)N1CCOCC1)NC(=O)CO2 | · | · | · | -6 | · | -3
Cc1nc(Nc2ccccc2)sc1-c1ccccc1 | 2 | 0 | -11 | 46 | 3 | 59*
CN(C(=O)c1ccccc1C(=O)OCC(=O)Nc1ccc(S(N)(=O)=O)cc1)c1ccccc1 | · | · | · | -79* | · | -83
COC(=O)c1ccc(C23CC4(C2)[C@H](CN(CC2CCCCC2)[C@@H]4c2ccccc2)C3c2ccc(C(F)(F)F)cc2)cc1 (stereo partly specified) | · | · | · | -10 | · | -10
Cc1nc2ccc(C(=O)N3CCCC(CO)(Cc4ccc(F)cc4F)C3)cc2nc1C (stereo unspecified) | · | · | · | -6 | · | -5
CCCn1c(SCC(=O)c2cc(OC)ccc2OC)nnc1C(C)C | 0 | 0 | -25 | 48 | -3 | 90*
Cn1c(C(=O)NN)cc2cc(OCc3ccccc3)ccc21 | · | · | · | -84* | · | -86
O=C(CNC(=O)C1CCCCC1)OCC(=O)c1ccc(Br)cc1 | · | · | · | 16 | · | 65*
COc1ccc(C2=NN(c3ccccc3)C(c3ccc(OC)c(OC)c3)C2)cc1 (stereo unspecified) | · | · | · | 39 | · | 71*
CCC(=O)Nc1ccc(/C=C(\C(C)=O)C(=O)c2ccccc2)cc1 | 0 | · | -16 | 11 | 1 | 30
CCn1c(SCC(=O)N/N=C(\C)c2ccncc2)nnc1-c1ccc(C)cc1 | 2 | · | -12 | -2 | 10 | -6
N/C(=N\OC(=O)COc1ccc(Cl)cc1)c1cccnc1 | 0 | 0 | -10 | 19 | -6 | 31
CCOc1ccc(N(CC(=O)NCCc2ccccc2)C(=O)CCC(=O)Nc2nccs2)cc1 | · | · | · | -3 | · | -5
C/C(=N\Nc1ccc(C(=O)O)cc1)c1ccc2c(c1)Nc1ccccc1S2 | -1 | · | 4 | -5 | 7 | -4
O=C(CCNC(=O)c1ccc(Br)cc1)NCc1ccncc1 | · | · | · | -1 | · | -1
O=C(OC1CCOC1=O)c1cc(Cl)ccc1[N+](=O)[O-] (stereo unspecified) | · | · | · | 19 | · | 58*
CC1CC(=O)c2cnc(Nc3ccccc3)nc2C1 (stereo unspecified) | -1 | 0 | · | 7 | 8 | 38
SMILES | S1P4 ag | Hsp70 activator | S1P3 antagonist | HSF1 inhib | S1P4 antagonist | HSF1 activator
O=C(Cc1ccccc1F)Nc1nc(-c2cccs2)cs1 | 2 | 0 | 20 | 52 | -12 | 66*
CC/C(C)=N/NC(=S)NCc1ccco1 | 0 | 0 | 1 | -13 | 3 | -3
Cc1ccc(-c2nc3ccccc3[nH]2)cc1NC(=O)c1ccc2c(c1)OCO2 | 0 | 0 | · | 34 | -2 | 88*
CCCCCNC(=O)C1CCC(Cn2c(=S)[nH]c3ccccc3c2=O)CC1 (stereo unspecified) | 3 | 0 | -4 | 28 | -13 | 85*
CCC(=O)N1CCN(c2ccc(NC(=O)COc3ccc(CC)cc3)cc2)CC1 | · | · | · | 27 | · | 67*
COc1ccc(C(CC(=O)Nc2nccs2)n2cccc2)cc1 (stereo unspecified) | 1 | 0 | 32 | 33 | -4 | 58*
CCOc1ccc(N(CC(=O)N2CCc3ccccc32)S(=O)(=O)c2c(C)noc2C)cc1 | -1 | 0 | -19 | 28 | -5 | 37
Cc1nnc(Sc2cc(C(=O)NC3CC3)c3ccccc3n2)s1 | 0 | · | 3 | -9 | -14 | -3
Cc1cc(C(=O)NC2CCCc3c2cnn3-c2ccc(C(C)(C)C)cc2)nn1C (stereo unspecified) | · | · | · | -10 | · | -20
COc1ccc2c(c1)CCc1c(C(=O)N3CC4(C)CC3CC(C)(C)C4)noc1-2 (stereo unspecified) | -2 | 0 | 14 | 55 | -4 | 84*
COc1ccc(CNC(=O)CN(C(=O)CCC(=O)Nc2nccs2)c2ccc3c(c2)OCO3)cc1 | · | · | · | 4 | · | -2
N/C(=N\OC(=O)c1cccc(C(F)(F)F)c1)c1cnccn1 | · | · | · | 9 | · | 14
O=C(Nc1nnc(-c2ccccc2Cl)s1)C1CCN(S(=O)(=O)c2ccc(Cl)cc2)CC1 | -1 | 0 | 6 | 13 | -15 | 56*
CCS(=O)(=O)N1CCN(C(=O)c2ccc(-c3ccccc3)cc2)CC1 | 2 | 0 | -5 | -7 | -7 | 2
Cc1ccc(-c2noc(CCC(=O)Nc3cc(C)ccn3)n2)cc1 | 1 | 0 | -8 | 27 | -6 | 69*
COc1cc(/C=C/C(=O)NC(C)C2CC3CCC2C3)cc(OC)c1OC (stereo unspecified) | · | · | · | -88* | · | -91
CN(C)Cc1c(-c2ccc(Cl)cc2)nc2ccccn12 | 0 | 0 | -2 | 20 | -11 | 49
Cc1ccc(NC(=O)C(=O)NCCN2CCN(C(=S)Nc3ccccc3)CC2)cc1 | -2 | 0 | 11 | -2 | -15 | 14
O=C(CSc1nnc(Cc2ccccc2)o1)Nc1ccc(Br)cn1 | -2 | 0 | -4 | 2 | -21 | -4
O=C(Nc1ccccc1)N1CCCN(c2ccc(C(F)(F)F)cc2[N+](=O)[O-])CC1 | -1 | · | 13 | 39 | 0 | 54*
CCc1cc2c(=O)[nH]c(-c3ccccn3)nc2s1 | 0 | 0 | 9 | 133 | 15 | 215*
O=C(Nc1nc2ccccc2[nH]1)c1ccc(OC(F)F)cc1 | · | · | · | 39 | · | 68*
COC(=O)c1ccc2nc(Nc3nc4ccc(F)cc4s3)sc2c1 | 5 | -1 | -30 | -89* | -2 | -91
Cc1ccc2nc(NC(=O)COC(=O)c3ccccn3)sc2c1 | -1 | 0 | -5 | 5 | -7 | 9
CC(C)CCNc1nc2c(cc1C#N)COC(C)(C)C2 | 1 | 0 | · | 1 | -11 | -14
N=c1c(C(=O)NCCc2ccccc2)cc2c(=O)n3ccccc3nc2n1Cc1ccco1 | · | · | · | 46 | · | 75*
O=C1S/C(=C\c2ccc(N3CCOCC3)o2)C(=O)N1Cc1c(F)cccc1Cl | -2 | 0 | · | 185 | 1 | 251*
COc1ccc2cc(-c3ccccc3)ncc2c1 | · | · | · | 35 | · | 75*
O=C(c1cc(Br)c[nH]1)N1CCSCC1 | · | · | · | -84* | · | -86
